{
  "source": "PubChem BioAssay (NCI)",
  "note": "Compounds without any hit were thinned out: in the full panel of roughly 83,000, 20% have a hit.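 Cells were grown in 96-well plates and exposed to the test compound at a single concentration for 48 hours; results are reported as percent growth, with values below 10 considered active.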 A number with no mark means an inactive call. Calls of active or inactive are those of the source.",
  "data": [
    {"tested_on": "HL-60(TB) leukemia", "test": "NCI-60 one-dose screen, 48 h (100 = growth as untreated, 0 = no growth, -100 = all killed)", "settings": "10 µM unless noted", "values": [
      {"smiles": "CCCCCc1ccc(S(=O)(=O)Nc2cccc(-c3csc(NC(=O)CCCCCN4CCN(CCO)CC4)n3)c2)cc1", "growth": "63.4%"},
      {"smiles": "COc1ccc(N2CCN(C3=C(Cl)C(=O)C(C)=C(C)C3=O)CC2)cc1", "growth": "80.3%"},
      {"smiles": "O=C(CCCCCCN1CC(=O)N2[C@@H](c3ccc(Cl)c(F)c3)c3[nH]c4ccccc4c3C[C@H]2C1=O)NO", "growth": "85.1%"},
      {"smiles": "COc1cc2cc(Oc3ccc(NC(=O)Nc4cc(C(F)(F)F)cc(C(F)(F)F)c4)cc3)c(C)nc2cc1OCCN(C)C", "growth": "109%"},
      {"smiles": "CCCn1cnc2c(c1=N)C(c1ccc(F)cc1)c1sc3c(CC)cccc3c1O2", "note": "(stereo not given)", "growth": "-36.4% (active)"},
      {"smiles": "NC(N)=Nc1ccc(Oc2cccc(Nc3ccc(Cl)cc3)c2)cn1", "growth": "-69.4% (active)"},
      {"smiles": "COc1cccc(N2CCN(c3ncnc4c3[nH]c3ccc(F)cc34)C[C@@H]2C)c1", "growth": "-38.8% (active)"},
      {"smiles": "NC(N)=NS(=O)(=O)c1ccc(N=NC2C(=O)NN(c3ccccc3)C2=O)cc1", "note": "(stereo not given)", "growth": "107%"},
      {"smiles": "CCc1cc(O)ccc1Nc1cc(-c2ccc(-n3cccn3)cc2)[nH]n1", "growth": "58.6%"},
      {"smiles": "Brc1cccc(-c2cc(-c3ccc4c(c3)OC=CO4)[nH]n2)c1", "growth": "14.7%"},
      {"smiles": "Cc1cc2ncc(-c3cc4ccccc4c(N4CCN(C)CC4)n3)nc2cc1C", "growth": "-31.9% (active)"},
      {"smiles": "CCc1nnc(NC(=O)c2cc(-c3ccc(Cl)cc3Cl)oc2C)s1", "growth": "88.5%"},
      {"smiles": "C#Cc1nc(C2=C(C)C(O)/C(=N/O)C2)cs1", "note": "(stereo not given)", "growth": "-37.9% (active)"},
      {"smiles": "CC1(C)CC[C@]2(C(=O)N3CCCN(CC#N)CC3)CC[C@]3(C)C(=CC[C@@H]4[C@@]5(C)CC[C@H](O)C(C)(C)[C@@H]5CC[C@]43C)[C@H]2C1", "growth": "-15.9% (active)"},
      {"smiles": "O=C1[C@H]2Cc3c([nH]c4ccccc34)[C@H](c3ccc(Cl)cc3)N2C(=O)CN1C1CCN(CC2CCCCC2)CC1", "growth": "47.2%"},
      {"smiles": "C#CCN(C)CCCOc1ccc(NC(=O)CCCCCCCCC(=O)NO)cc1Cl", "growth": "28.6%"},
      {"smiles": "Nc1nc(-c2cccc([N+](=O)[O-])c2)c(N=Nc2ccc(Br)cc2)s1", "growth": "100%"},
      {"smiles": "COc1ccc(-c2nc3cc(Cl)c(Cl)cc3n2CC(=O)N=Nc2c(O)[nH]c3ccc(Br)cc23)cc1", "growth": "80.2%"},
      {"smiles": "Oc1ccccc1/C=N/Nc1nc(N/N=C/c2ccccc2O)nc(N2CCOCC2)n1", "growth": "3.74% (active)"},
      {"smiles": "CCOC(=O)C(=O)/C(=C\\c1ccc(Cl)cc1)C(=O)N1C(=S)NC(=O)C1CC(C)C", "note": "(stereo not given)", "growth": "111%"},
      {"smiles": "CCOC(=O)c1c(Nc2ccccc2)nn2c(-c3ccc(Br)cc3)ccnc12", "growth": "90.6%"},
      {"smiles": "Nc1nc(N)c2c(n1)NC(c1ccc(C(F)(F)F)cc1)CC(c1ccc(Nc3nc(NCCO)nc(N4CCOCC4)n3)cc1)=N2", "note": "(stereo not given)", "growth": "21.4%"},
      {"smiles": "CCN1C(=O)N(CC)C2SC(N/N=C/c3ccccc3)=NC21", "note": "(stereo not given)", "growth": "4% (active)"},
      {"smiles": "Nc1ccccc1NC(=O)c1ccc(NC(=O)C/C=C/c2cccnc2)cc1", "growth": "12.6%"},
      {"smiles": "CCC(CC)N1C(=O)/C(=c2\\sc3n(c2=O)NC2C(N=3)N(CC)C(=O)N2CC)c2ccccc21", "note": "(stereo not given)", "growth": "26.5%"},
      {"smiles": "Cn1cc(-c2nc(N)nnc2-c2c[nH]c3ccccc23)c2cc(Br)ccc21", "growth": "-0.377% (active)"},
      {"smiles": "Nc1c(C(=O)c2ccccc2)sc2nc(-c3cnccn3)cc(-c3cccs3)c12", "growth": "108%"},
      {"smiles": "COc1ccc(Cn2cc3c(c2-c2cc(OC)c(OC)c(OC)c2)CCc2c(CN4CCOCC4)noc2-3)cc1", "growth": "1.3% (active)"},
      {"smiles": "CN(C)c1cccc2c(S(=O)(=O)Nc3cccc(-c4csc(NC(=O)CCCCCN5CCN(CCO)CC5)n4)c3)cccc12", "growth": "74.8%"},
      {"smiles": "O=S(=O)(NCCCNc1nccc(-c2[nH]c(-c3ccccc3)nc2-c2ccc(Cl)c(O)c2)n1)c1ccc(Br)cc1", "growth": "13.1%"},
      {"smiles": "C/C=C/C=C1\\C[C@H]2CO[C@H](O2)C1=O", "growth": "99.8%"},
      {"smiles": "COc1ccc(S(=O)(=O)NCCCNc2nccc(-n3cnc4ccccc43)n2)cc1", "growth": "110%"},
      {"smiles": "COc1cc(/C=C/C(=O)c2ccc(Cl)cc2)ccc1Oc1nc(NCCO)nc(N2CCOCC2)n1", "growth": "93.7%"},
      {"smiles": "CN(C)CCNC(=O)c1ccc(-c2nc3ccc4[nH]ncc4c3c3c2COCC3)cc1", "growth": "-32.6% (active)"},
      {"smiles": "Cn1ccnc1C(=O)/C=C/c1ccc(NC(=O)c2c(F)c(F)c(F)c(F)c2F)cc1", "growth": "78.3%"},
      {"smiles": "NC(N)=Nc1ccc(Oc2cccc(Nc3ccc(Br)c(C(F)(F)F)c3)c2)cc1", "growth": "-50.3% (active)"},
      {"smiles": "CCN(CC)c1ccc(/C=N/NC(=O)c2ccc(S(N)(=O)=O)cc2)c(O)c1", "growth": "1.26% (active)"},
      {"smiles": "N#Cc1nc(-c2ccc(Cl)cc2)oc1N1CCC(S(=O)(=O)N2CCOCC2)CC1", "growth": "112%"},
      {"smiles": "CC(=O)N1N=C(c2cc3ccccc3oc2=O)CC1c1cn(-c2ccccc2)nc1-c1ccc(C)cc1", "note": "(stereo not given)", "growth": "107%"},
      {"smiles": "O=C(COc1ccc(/C=C2\\C(=O)Nc3cc(Cl)ccc32)cc1)Nc1ccc(Cl)cc1", "growth": "61%"}
    ]}
  ]
}
